According to PMC6602471:
In all, about 1,300 sequences were measured (“log fluorescence intensity”: median about 8.9, highest 2% from about 13 on). Only a selection was taken, and the highest values are over-represented in it overall.

Biological target: T1, ELK1 (Homo sapiens, UniProt P19419 1-428)
T1 sequence: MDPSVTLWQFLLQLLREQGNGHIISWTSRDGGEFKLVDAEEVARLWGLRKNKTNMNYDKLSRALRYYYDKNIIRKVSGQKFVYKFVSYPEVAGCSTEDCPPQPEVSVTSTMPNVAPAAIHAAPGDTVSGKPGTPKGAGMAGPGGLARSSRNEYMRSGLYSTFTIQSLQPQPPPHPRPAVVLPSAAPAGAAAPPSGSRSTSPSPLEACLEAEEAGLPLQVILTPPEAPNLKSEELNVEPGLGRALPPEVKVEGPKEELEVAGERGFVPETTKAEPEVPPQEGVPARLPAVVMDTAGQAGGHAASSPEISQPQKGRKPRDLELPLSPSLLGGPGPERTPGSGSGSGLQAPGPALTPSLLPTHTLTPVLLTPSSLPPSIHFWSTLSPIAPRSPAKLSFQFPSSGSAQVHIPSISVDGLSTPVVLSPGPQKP
Assay: custom PBM; custom protein-binding microarray; buffer, salt, pH and temperature not stated; high values mean tight binding
Conditions: dsDNA, one strand shown

Sequence | binding signal
CAGCATAGGACTTCTTCCCTGAAACAATTGATAACCGTCTTGATTCGCTTGACGCTGCTG | 8.97 log fluorescence intensity
TGTCGGGTAAGGGAATGTACATCACGTGAATGAAAAGTCTTGATTCGCTTGACGCTGCTG | 8.92 log fluorescence intensity
CGGAAGTGTCGTAAACGTCGGATATCCGGTTCTTATGTCTTGATTCGCTTGACGCTGCTG | 12.4 log fluorescence intensity
CGGAAGTCTCGTAAACGTCGGATATCCGGTTCTTCTGTCTTGATTCGCTTGACGCTGCTG | 12 log fluorescence intensity
CGGAAGTGTCGTAAACGTCGGTTATCCGGTTCTTCTGTCTTGATTCGCTTGACGCTGCTG | 10.1 log fluorescence intensity
TGTCGGGTAAGGAAATGTAGATCACGTGAATGAAAAGTCTTGATTCGCTTGACGCTGCTG | 8.91 log fluorescence intensity
GACTAATTTCTGCCCTTATTCGCACGTGCCATAACAGTCTTGATTCGCTTGACGCTGCTG | 8.95 log fluorescence intensity
GCTGCTGCGGTGCCTACCCCACCGGATGTGACCCCGGTCTTGATTCGCTTGACGCTGCTG | 10.3 log fluorescence intensity
GATTAATTTCTGCCCTTATTCGCACGTGCCATACCAGTCTTGATTCGCTTGACGCTGCTG | 8.97 log fluorescence intensity
CGGAAGGGTCGTAAACGTCGGATATCCGGTTCTTCTGTCTTGATTCGCTTGACGCTGCTG | 12.1 log fluorescence intensity
TCCGGCTACCAGCTCCACCCACTTCATGCCTTGTAGGTCTTGATTCGCTTGACGCTGCTG | 8.92 log fluorescence intensity
CGGAAGTGTCGTAAACGTCGAATATCCGGTTCTTCTGTCTTGATTCGCTTGACGCTGCTG | 11.7 log fluorescence intensity
TGTCGGGTAAGGGAATGTAGATCACGTGAATGATAAGTCTTGATTCGCTTGACGCTGCTG | 9.11 log fluorescence intensity
CTGGGACTTGATCCAACTCTGCCACGTGGGTCGTTTGTCTTGATTCGCTTGACGCTGCTG | 8.95 log fluorescence intensity
GCTGCCGCGGTGCATACCCCACCGGATGTGACCCCGGTCTTGATTCGCTTGACGCTGCTG | 10.5 log fluorescence intensity
CTGGGACTTGACCCAACTCTGCCGCGTGGGTCGTTTGTCTTGATTCGCTTGACGCTGCTG | 8.91 log fluorescence intensity
TAAAGGGAAGACGGGTGTGGTAGTTCCGGGTATTAAGTCTTGATTCGCTTGACGCTGCTG | 11.2 log fluorescence intensity
TAAAGGGAAGACGGTTGTGGTAGTTCCGGGGATTAAGTCTTGATTCGCTTGACGCTGCTG | 10.9 log fluorescence intensity
CGGAAATGTCGTAAACGTCGGATATCCGGTTCTTCTGTCTTGATTCGCTTGACGCTGCTG | 12.6 log fluorescence intensity
TAAAGGGAAGACGGTTGTGGTAGTTCCGCGTATTAAGTCTTGATTCGCTTGACGCTGCTG | 9.44 log fluorescence intensity
GTGTATAGGATCCCATCCAACACACGTGTTAATATGGTCTTGATTCGCTTGACGCTGCTG | 8.92 log fluorescence intensity
CGGAAGTGTCGTAAACGTTGGATATCCGGTTCTTCTGTCTTGATTCGCTTGACGCTGCTG | 11.4 log fluorescence intensity
CGGAATTGTCGTAAACGTCGGATATCCGGTTCTTCTGTCTTGATTCGCTTGACGCTGCTG | 12.8 log fluorescence intensity
GATTCATTTCTGCCCTTATTCGCACGTGCCATAACAGTCTTGATTCGCTTGACGCTGCTG | 8.97 log fluorescence intensity
GGAAAAAGGCCCAGGGTAACTCCGGAAGTGGGCTTAGTCTTGATTCGCTTGACGCTGCTG | 10.4 log fluorescence intensity
CACAATTTTTACAGTAATGTAGTACGCGTAACTCCTGTCTTGATTCGCTTGACGCTGCTG | 9.01 log fluorescence intensity

Sequence | binding signal
TACTGACTTATATATGCGGATGCACATGAATAGACCGTCTTGATTCGCTTGACGCTGCTG | 9.12 log fluorescence intensity
TCCGGCTACCAGCTCCACCCACTTCAGTCCTTGTAGGTCTTGATTCGCTTGACGCTGCTG | 9.06 log fluorescence intensity
CGGAAGTGCCGTAAACGTCGGATATCCGGTTCTTCTGTCTTGATTCGCTTGACGCTGCTG | 12.5 log fluorescence intensity
TCCGGCTACCAGTTCCACCCACTTCAGGCCTTGTAGGTCTTGATTCGCTTGACGCTGCTG | 9.18 log fluorescence intensity
GGAAAAAGGCCCAGGATAACACCGGAAGTGGGCTTAGTCTTGATTCGCTTGACGCTGCTG | 11.1 log fluorescence intensity
TAAAGGGAAGACGGTTGTGGTACTTCCGGGTATTAAGTCTTGATTCGCTTGACGCTGCTG | 12 log fluorescence intensity
TGGCGGGTAAGGGAATGTAGATCACGTGAATGAAAAGTCTTGATTCGCTTGACGCTGCTG | 8.95 log fluorescence intensity
GGAAAAAGACCCAGGGTAACACCGGAAGTGGGCTTAGTCTTGATTCGCTTGACGCTGCTG | 11 log fluorescence intensity
CGGAAGTGTCGTAAACGTCGGATATCCGCTTCTTCTGTCTTGATTCGCTTGACGCTGCTG | 11.5 log fluorescence intensity
CGTAAGTGTCGTAAACGTCGGATATCCGGTTCTTCTGTCTTGATTCGCTTGACGCTGCTG | 12.4 log fluorescence intensity
GATTAATTTCTTCCCTTATTCGCACGTGCCATAACAGTCTTGATTCGCTTGACGCTGCTG | 9.19 log fluorescence intensity
GCTGATGCGGTGCATACCCCACCGGATGTGACCCCGGTCTTGATTCGCTTGACGCTGCTG | 10.2 log fluorescence intensity
GTGTCTAGGATCCCATCCAACACACGTGTTAAAATGGTCTTGATTCGCTTGACGCTGCTG | 8.94 log fluorescence intensity
CGGAAGTGTCGTAAACGTCGGATATCCGGTTCTGCTGTCTTGATTCGCTTGACGCTGCTG | 12.5 log fluorescence intensity
CTGGGACTTGACCCAACTCTGCCACGTGGGTCGTATGTCTTGATTCGCTTGACGCTGCTG | 8.98 log fluorescence intensity
GATTAATTTCTGCCCTTATTCGCACGTGCCCTAACAGTCTTGATTCGCTTGACGCTGCTG | 8.97 log fluorescence intensity
TCCGGCTACCAGCTCCACCCAATTCAGGCCTTGTAGGTCTTGATTCGCTTGACGCTGCTG | 8.93 log fluorescence intensity
AGGAAGTGTCGTAAACGTCGGATATCCGGTTCTTCTGTCTTGATTCGCTTGACGCTGCTG | 12.3 log fluorescence intensity
CGGAAGTGTCGTAAACGTCGGATATCCGGTTCTTCGGTCTTGATTCGCTTGACGCTGCTG | 12.4 log fluorescence intensity
CGGAAGTGTCGTATACGTCGGATATCCGGTTCTTCTGTCTTGATTCGCTTGACGCTGCTG | 12.5 log fluorescence intensity
CCGAAGTGTCGTAAACGTCGGATATCCGGTTCTTCTGTCTTGATTCGCTTGACGCTGCTG | 12.6 log fluorescence intensity
TAAAGGGAAGACGGTTGTGGTGGTTCCGGGTATTAAGTCTTGATTCGCTTGACGCTGCTG | 11.1 log fluorescence intensity
CGGAAGTGTCGTAAACGCCGGATATCCGGTTCTTCTGTCTTGATTCGCTTGACGCTGCTG | 13.3 log fluorescence intensity
TACTAACTTATATATGCGAATGCACATGAATAGACCGTCTTGATTCGCTTGACGCTGCTG | 8.93 log fluorescence intensity
CGGAAGTGGCGTAAACGTCGGATATCCGGTTCTTCTGTCTTGATTCGCTTGACGCTGCTG | 12.1 log fluorescence intensity
CGGAAGTGTCGTAAACGTCGGATATCCGGTTATTCTGTCTTGATTCGCTTGACGCTGCTG | 12.5 log fluorescence intensity
